# Screening data from PubChem BioAssay.
# An excerpt weighted towards active compounds, which were near 2.5% of everything screened.
# mut p53 SMM: binders of human mutant p53, primary screen, biochemical, small molecule microarray, anti-GST fluorescence; mutant tumor protein p53 (GST-tagged), Homo sapiens; calls only; small molecule microarray binding; AID 624136, 2012; 0.4% of 17,000 active;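 active = compounds whose four printed spots each glow above background more than chance allows, each with a p-value under 7%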
# STAT3 SMM: STAT3 binders, primary screen, biochemical, small molecule microarray, single point, set 2; His-STAT3 binding, anti-His fluorescence; 0.2% of 17,000 active; AID 624138, 2012; calls only; Signal transducer and activator of transcription 3 (Homo sapiens), P40763;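 active = compounds whose four printed spots each show fluorescence over background unusually high for their array block, chance value under 7%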
# NFkB SMM: binders of NF-kB p50 subunit, primary screen, biochemical, small molecule microarray, anti-His fluorescence; Nuclear factor NF-kappa-B p105 subunit (Homo sapiens), P19838; anti-His fluorescence binding; calls only; 1.3% of 17,000 active; AID 624139, 2012;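 active = spot fluorescence over background significantly raised, with a chance value under 7% in all four replicate spots of the compound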;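 also: probe protein is his-tagged human p50 processed subunit at 1 µg/ml; raw spot fluorescence signals with no normalization applied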
# Target sequence (P19838 1-433 limits assumed): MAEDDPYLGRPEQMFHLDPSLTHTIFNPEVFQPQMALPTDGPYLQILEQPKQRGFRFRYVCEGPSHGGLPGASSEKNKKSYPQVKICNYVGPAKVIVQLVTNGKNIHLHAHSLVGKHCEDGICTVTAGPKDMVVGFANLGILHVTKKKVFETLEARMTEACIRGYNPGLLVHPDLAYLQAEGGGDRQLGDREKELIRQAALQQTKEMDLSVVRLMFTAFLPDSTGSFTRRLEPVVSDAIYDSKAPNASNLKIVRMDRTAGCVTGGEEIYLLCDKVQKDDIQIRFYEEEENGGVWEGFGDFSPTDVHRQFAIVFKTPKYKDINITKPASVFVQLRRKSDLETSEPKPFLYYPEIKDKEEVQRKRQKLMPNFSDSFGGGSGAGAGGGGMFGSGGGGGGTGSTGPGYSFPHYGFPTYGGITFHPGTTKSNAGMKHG
# c-Myc SMM: binders of human c-Myc, primary screen, biochemical, small molecule microarray, anti-His fluorescence; calls only; 1.5% of 17,000 active; Myc proto-oncogene protein (Homo sapiens), P01106; His-c-Myc binding;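 active = spot fluorescence over background with P-value below 7% in all four replicate spots, showing protein binding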;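 also: score is binary with 100 for all four spots passing and 0 otherwise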
# * marks the source's active call; other numbers are inactive results; i = inactive; + = active, no number.
SMILES,mut p53 SMM,STAT3 SMM,NFkB SMM,c-Myc SMM
C[C@H]1CN([C@@H](C)CO)C(=O)Cc2cc(NS(=O)(=O)c3ccc(Cl)cc3)ccc2O[C@H]1CN(C)CC1CCCCC1,i,i,i,i
COC(=O)C(CC#Cc1ccc2c(c1)[C@]1(C(=O)N2)[C@H](C(=O)N2CCCCCCC2)[C@H]2C(=O)O[C@H](c3ccccc3)[C@H](c3ccccc3)N2[C@@H]1c1ccccc1OCCO)C(=O)OC,i,i,+,i
CC1OC(OCC2(C)C=C3C4CCC5C6(C)CCC(O)C(C)(COC7OC(CO)C(O)C(O)C7O)C6CCC5(C)C4(C)CCC3(C(=O)O)CC2)C(O)C(O)C1O (configuration not stated),i,i,i,i
C[C@@H]1CN([C@@H](C)CO)C(=O)c2cc(NS(=O)(=O)c3ccccc3)ccc2O[C@@H](C)CCCCO[C@@H]1CN(C)C(=O)C1CCCCC1,i,+,i,i
C[C@H](CO)N1C[C@H](C)[C@H](CN(C)C(=O)CCC(F)(F)F)OCCCC[C@H](C)Oc2ccc(NC(=O)c3ccncc3)cc2C1=O,i,i,+,+
COc1ccc(OC)c(NC(=O)CSc2nnnn2C)c1,i,i,i,i
C[C@H](CO)N1C[C@H](C)[C@@H](CN(C)C(=O)c2ccccc2)OCCCC[C@H](C)Oc2ccc(NS(=O)(=O)c3cn(C)cn3)cc2C1=O,i,i,i,i
C=CCOC(=O)C1=C[C@H](c2coc3ccccc3c2=O)C[C@H](OCc2ccc(CO)cc2)O1,i,i,i,+
C[C@@H]1CN([C@@H](C)CO)C(=O)c2cccc(NC(=O)Nc3ccccc3)c2O[C@@H]1CN(C)C(=O)NC1CCCCC1,i,i,i,i
O=C(O)COc1ccc(C(=O)Nc2ccc(F)cc2)cc1,i,i,i,i
C[C@H]1C=C(C(=O)Nc2ccccc2)O[C@@H](OCc2ccc(CO)cc2)C1,i,i,i,i
Clc1ccc(CSc2nnc(-c3ccco3)n2Cc2ccco2)c(Cl)c1,+,i,i,i
C[C@@H]1CCCCO[C@H](CN(C)C(=O)Nc2cccc3ccccc23)[C@@H](C)CN([C@@H](C)CO)C(=O)c2cc(NC(=O)c3ccncc3)ccc2O1,i,i,+,+
Cc1ccc2cc(S(=O)(=O)NCCC(=O)O)ccc2c1,i,i,i,+
COc1ccc(C(=O)NCCc2ccccc2)cc1Cl,i,i,i,i
COc1ccc([Si](C)(C)[C@H]2[C@H](CCO)O[C@@]3(C(=O)N(Cc4ccccc4)c4ccc(NC(=O)[C@H](C)O)cc43)[C@@H]2C)cc1,+,i,+,i
C[C@@H]1CCCCO[C@H](CN(C)CC2CC2)[C@@H](C)CN([C@H](C)CO)C(=O)c2cc(NC(=O)Nc3cccc4ccccc34)ccc2O1,i,i,i,i
COc1ccccc1CN(C)C[C@H]1OCc2cn(nn2)CCCC(=O)N([C@H](C)CO)C[C@@H]1C,i,i,i,i
CC#CCOC(=O)C1=CCCN(C)C1,i,+,+,+
COc1cc(S(=O)(=O)n2nnc3ccccc32)c(OC)cc1Cl,i,i,i,+
Cc1cc(C)c(S(=O)(=O)NCC(=O)O)c(C)c1,i,i,i,+
CC(C)NC(=O)N(C)C[C@@H]1OCCCC[C@H](C)Oc2ccc(NC(=O)Nc3ccc(C(F)(F)F)cc3)cc2C(=O)N([C@@H](C)CO)C[C@@H]1C,i,i,+,+
Cc1noc(C)c1S(=O)(=O)N(C)C[C@H]1OCCCC[C@@H](C)Oc2ccc(NC(=O)NC(C)C)cc2C(=O)N([C@@H](C)CO)C[C@H]1C,i,i,i,+
CC1(C)CC[C@]2(C(=O)OC3OC(CO)C(OC4OC(CO)C(O)C(O)C4O)C(O)C3O)CC[C@]3(C)C(=CCC4[C@@]5(C)CC[C@H](OC6OC(C(=O)O)C(O)C(O)C6O)C(CO)(CO)C5CC[C@]43C)[C@@H]2C1 (some centres not stated),i,i,i,i
COC(=O)C(CC#Cc1ccc2c(c1)[C@]1(C(=O)N2)[C@H](C(N)=O)[C@H]2C(=O)O[C@H](c3ccccc3)[C@H](c3ccccc3)N2[C@@H]1c1ccc(OCCO)cc1)C(=O)OC,i,i,i,i
SMILES,mut p53 SMM,STAT3 SMM,NFkB SMM,c-Myc SMM
COc1ccc(CN(C)C[C@H]2Oc3ccc(NS(C)(=O)=O)cc3C(=O)N([C@@H](C)CO)C[C@@H]2C)cc1,i,i,i,i
C[C@H](CO)N1C[C@H](C)[C@@H](CN(C)Cc2ccc(Cl)c(Cl)c2)Oc2c(NC(=O)C3CCOCC3)cccc2C1=O,i,i,i,i
COc1ccc(C(=O)CSc2nc3ccccc3c(=O)[nH]2)cc1OC,i,i,i,i
Cn1c2ccccc2c2nnc(SCC(=O)c3ccc(Cl)cc3)nc21,i,i,i,+
C[C@@H]1CCCCO[C@@H](CN(C)Cc2ccc(C(=O)O)cc2)[C@@H](C)CN([C@H](C)CO)C(=O)c2cc(NC(=O)Nc3ccc(F)cc3)ccc2O1,i,i,i,i
O=C(O)CSc1c[nH]c2ccccc12,i,i,i,+
Cc1noc(C)c1S(=O)(=O)Nc1ccc2c(c1)CC(=O)N([C@@H](C)CO)C[C@H](C)[C@H](CN(C)Cc1ccc(-c3ccccc3)cc1)O2,i,i,i,i
CCCN(C)C[C@@H]1OCCCC[C@@H](C)Oc2ccc(NC(=O)Nc3cccc4ccccc34)cc2C(=O)N([C@H](C)CO)C[C@@H]1C,i,i,+,+
C[C@@H]1CN([C@H](C)CO)C(=O)c2cc(NC(=O)c3ccncc3)ccc2O[C@@H](C)CCCCO[C@@H]1CN(C)C(=O)Nc1cccc2ccccc12,i,+,i,i
COc1ccc(S(=O)(=O)N(C)C[C@H]2Oc3ccc(NC(=O)NC(C)C)cc3CC(=O)N([C@H](C)CO)C[C@H]2C)cc1,i,i,i,i
C[C@@H]1CCCCO[C@H](CN(C)C(=O)C2CCCCC2)[C@@H](C)CN([C@@H](C)CO)C(=O)c2cc(NC(=O)c3ccncc3)ccc2O1,i,i,+,i
CC(=O)Nc1cccc(NC(=O)c2cc(-c3ccccn3)nc3ccc(Cl)cc23)c1,i,i,i,i
C[C@H](CO)N1C[C@H](C)[C@H](CN(C)C(=O)Nc2ccccc2)OCCCC[C@H](C)Oc2ccc(NC(=O)CCC(F)(F)F)cc2C1=O,i,i,+,i
C[C@H](CO)N1C[C@H](C)[C@@H](CN(C)Cc2ccc(C(F)(F)F)cc2)Oc2ccc(NC(=O)Cc3cn(C)c4ccccc34)cc2CC1=O,i,i,+,+
C[C@@H]1CN([C@@H](C)CO)C(=O)c2cc(NC(=O)Nc3ccc4c(c3)OCO4)ccc2O[C@H]1CN(C)CC1CCCCC1,i,i,+,i
CNC[C@H]1Oc2c(NS(=O)(=O)c3ccc(OC)cc3)cccc2C(=O)N([C@@H](C)CO)C[C@H]1C,i,i,i,i
